Laboratory results reported in PubChem BioAssay (Tox21).
Records with an inconclusive call do not appear. Activity calls are given as the source filed them. The call rests on the fitted dose curve; in most records, active means well fitted curve in the direction sought with a large enough effect in the repeat runs; inconclusive means weak or mixed curves; inactive means no such curve, though single readings can be large; an effect the other way counts as inactive or inconclusive.

Key:
[1] = qHTS assay to identify small molecule agonists of the RXR signaling pathway - cell viability counter screen (AID 1159529); further: series mostly up to about 77 µM; nearly all actives have a fitted effect of over 50% in size
In short: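 CellTiter-Glo luminescence gave viability in the wells also read for beta-lactamase. Cells (RXR-alpha-UAS-bla HEK 293T, 2% charcoal-stripped FBS medium) had 5 hr plating, then 16 hr compound exposure at 37 C; tetraoctyl ammonium bromide served as positive control.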

[2] = qHTS assay to identify small molecule antagonists of the retinoid acid receptor (RAR) signaling pathway - cell viability counter screen (AID 1159551); further: nearly all actives have a fitted effect of over 35% in size
In short: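 ATP-based viability, C3RL4 cells, 6 h at 37 C with 1 uM final retinol co-added after compound; luminescence read 30 min post CellTiter-Glo, RT.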

[3] = qHTS assay to identify small molecule antagonists of the retinoic acid receptor (RAR) signaling pathway (AID 1159552; further: nearly all actives have a fitted effect of over 50% in size)
In short: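 Luminescent RARE reporter read-out in C3RL4 cells: 6 hr co-treatment at 37 C of test compounds with retinol at 1 uM final. Cells plated overnight beforehand; luciferase reagent incubated 30 min at room temperature before reading.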

[4] = qHTS assay to identify small molecule agonists of the retinoic acid receptor (RAR) signaling pathway (AID 1159553)
In short: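 Quantitative high-throughput format: the Tox21 10K library was tested on C3RL4 RARE-luciferase cells for 6 hr at 37 C and 5% CO2, with luminescence measured after a 30 min room-temperature reagent step.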

Measured: Potency

CC1(C)COP(Oc2ccccc2)OC1
inactive: all assays above

CCCCOC(=O)c1ccccc1C(=O)O
inactive: all assays above

C[C@]12CC[C@H]3[C@@H](CCC4=CC(=O)CC[C@@]43C)[C@@H]1CC[C@@H]2C(=O)O
inactive: all assays above
